# Source: PubChem
# In the library only some 6.6% were active in any assay of this set; here they are far more common.
# HT1080 IDH1KD tx = toxicity to HT-1080 IDH1 knockdown cells (counter line); Potency, µM (highest dose often 46.1 µM), hits mostly cytotoxic; 360,000 tested, 2% active; HT-1080 IDH1 knockdown viability, ATP luminescence, 48 h; AID 686971
#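 IDH1KD HT-1080 cells, 750/well, RPMI + 5% FBS; compound pinned after 2 h settling; 48 h, 37 °C; CellTiter-Glo luminescence; % activity normalised to DMSO and no-cell wells; curves fitted, classed by r2 and efficacy.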
# HT1080-NT tox = kills 2HG-producing HT-1080-NT fibrosarcoma cells; Potency, µM (top dose mostly 46.1 µM), most hits filed as cytotoxic; AID 686970; HT-1080-NT fibrosarcoma viability, CellTiter-Glo ATP luminescence, 48 h; 360,000 tested, 1.6% active;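 note: NT is the 2HG producing partner of a matched IDH1 knockdown line; nearly all actives have a fitted effect of over 55% in size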
#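 Viability of the 2HG-overproducing fibrosarcoma line after 48 hours of compound exposure at 37 degrees C was determined by luminescence with CellTiter-Glo, and concentration-effect curves were then fitted and categorized.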
# HepG2 tox = HepG2 cytotoxicity, counter-screen for TGF-b inhibitors. HepG2 CAGA-GFP viability, ATP luminescence, 18 h. Potency, µM (top dose mostly 46.1 µM), most hits filed as cytotoxic. 410,000 tested, 0.76% active. AID 588856
#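 HepG2 CAGA-GFP cells (1000/well, DMEM with 1% FBS) received compound, then TGF-beta at 500 pg/mL final, and were incubated 18 hours at 37 degrees C. Viability was read by CellTiter-Glo luminescence. Media-only wells were set as complete cell-killing and DMSO as no toxicity.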
# KB-3-1 cytotox = kills parental KB-3-1 adenocarcinoma cells; KB-3-1 viability, CellTiter-Glo ATP luminescence, 72 h; Potency, µM (series often up to 46.1 µM), most hits filed as cytotoxic; 400,000 tested, 1.4% active; note: nearly all actives have a fitted effect of over 60% in size
#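 Multi-concentration cytotoxicity screen in KB-3-1 cells grown in DMEM lacking phenol red with 10% FBS. After 72 h at 37 °C with compound, ATP-dependent luminescence was recorded.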
# TGFb inhibitor = TGF-b pathway inhibition; HepG2 CAGA-GFP TGF-b/SMAD3 reporter, GFP fluorescence, 18 h; TGF-beta stimulated, 500 pg/mL final; Potency, µM (doses to about 46.1 µM), actives largely listed as inhibitors; 410,000 tested, 1.2% active; note: nearly all actives have a fitted effect of over 65% in size
#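 Smad-responsive CAGA-GFP expression was quantified in HEPG2 cells exposed to compounds and 500 pg/mL final TGF-beta for 18 h at 37 degrees C; unstimulated wells defined full inhibition.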
# KB-V1 MDR tox = kills drug-selected multidrug resistant KB-V1 cells | Potency, µM (highest dose often 46.1 µM), most hits filed as cytotoxic | 400,000 tested, 3.4% active | KB-V1 MDR cells viability, CellTiter-Glo, 72 h | AID 1347076; note: nearly all actives have a fitted effect of over 60% in size
#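 In this primary screen, KB-V1 cells overexpressing P-gp are incubated with library compounds (lowest to highest concentration) for 72 h at 37 degrees C before a luminescent ATP viability read.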
# A number is an active result; - = inactive; ? = inconclusive; . = not tested or not shown. Calls come from the whole dose curve; as a rule, active = well fitted curve in the direction sought with a large enough effect; inconclusive = small, poorly fitted or top-dose-only effect, or another doubt; inactive = no such curve, though single readings can be large; an effect the other way counts as inactive or inconclusive.
SMILES,HT1080 IDH1KD tx,HT1080-NT tox,HepG2 tox,KB-3-1 cytotox,TGFb inhibitor,KB-V1 MDR tox
NC(Cc1ccc(Cl)cc1)c1csc(Nc2nccc(C(F)(F)F)n2)n1 (centres undefined),23.1µM,16.4µM,-,?,?,?
Cc1ccc(CNc2nnc(C)c3nnn(Cc4ccc(F)cc4)c23)cc1,.,.,-,-,-,-
CCCCn1c(SCC(=O)N2CCN(c3ccccc3)CC2)nc2ccsc2c1=O,?,?,-,-,?,8.2µM
CC(C)Cn1nc(C(=O)NCc2ccccc2CN2CCCC2)c2ccccc2c1=O,-,-,-,-,-,5.8µM
CCN(CC)C(=O)Cn1c(=O)n(-c2ccc(OC)cc2OC)c(=O)c2c(C)c(C(=O)N(CC)CC)sc21,.,.,-,-,-,-
Cc1ccc(Cl)cc1N1CCN(C(=O)c2ccc(CS(=O)(=O)c3ccc(Br)cc3)o2)CC1,.,.,-,?,?,-
CCN(CC)CCNC1=NCCn2c1cc1cc(OC)ccc12,?,?,-,-,-,-
Cc1cccc(C)c1NC1=NC2(CCCCC2)N=C(N)N1,-,-,-,-,-,-
O=C1CC(c2cccc([N+](=O)[O-])c2)c2ccc3ccccc3c2N1 (centres undefined),?,?,-,-,?,13µM
CCOC(=O)Cc1nnc(NC(=O)c2ccccc2OC)s1,-,-,-,-,-,-
O=C(NCCSc1ccccc1)c1ccc(Br)cc1,-,-,-,-,-,-
CCOC(=O)c1cc2c(C)n(-c3ccc(OCC)cc3)c(C)c2ccc1=O,-,-,-,?,?,2.6µM
O=S1(=O)CC(N2CCN(Cc3ccccc3F)CC2)CN1Cc1cn(Cc2ccc(Cl)cc2)nn1 (centres undefined),-,-,.,?,.,-
COCC(=O)Nc1nc2ccccc2s1,-,-,-,-,-,-
Cc1ccc(S(=O)(=O)Cc2ccc(C(=O)N3CCN(c4cccc(Cl)c4)CC3)o2)cc1,.,.,-,?,?,5.8µM
Cc1ccc(OCCn2c(NC(=O)c3ccco3)nc3ccccc32)cc1,-,-,-,?,?,?
CCc1nc(N)nc(N)c1-c1ccc(Cl)cc1,1.2µM,0.82µM,-,?,?,?
O=c1c2cccnc2[nH]c(=S)n1CCCN1CCN(c2ccccc2F)CC1,-,-,-,13µM,-,-
O=[N+]([O-])/C(C(=C(Cl)Cl)N1CCN(Cc2ccccc2)CC1)=C1\NCCN1Cc1ccc(Cl)nc1,-,-,-,-,-,?
CC(NC(=O)c1nn(C)c2c1CSc1ccccc1-2)c1ccccc1 (centres undefined),.,.,-,.,?,.
CN(C)CCNc1nc2sc3c(c2c(=O)n1-c1ccccc1)CCCCC3,?,?,14.1µM,-,-,-
N=c1oc2ccccc2cc1-c1nc(-c2ccccc2)cs1,-,-,-,-,-,23µM
O=C(Cc1ccc([N+](=O)[O-])cc1)N/N=C/c1ccc([N+](=O)[O-])o1,?,?,-,?,16µM,?
Cc1ccccc1C(=O)OCC(=O)NCc1ccco1,-,-,-,-,-,-
COc1ccc(N2C(=O)c3ccccc3C2=O)cc1,-,-,-,-,-,-
SMILES,HT1080 IDH1KD tx,HT1080-NT tox,HepG2 tox,KB-3-1 cytotox,TGFb inhibitor,KB-V1 MDR tox
NC(=S)N/N=C/c1coc2c(ccc3ccccc32)c1=O,-,-,-,6.51µM,-,5.17µM
COc1cc(OC)c(NC(=O)C(CC(C)C)N2Cc3ccccc3C2=O)cc1Cl (centres undefined),.,.,-,-,?,-
COc1ccccc1N1CCN(S(=O)(=O)c2ccc(F)cc2)CC1,-,-,-,-,-,13µM
COc1cccc(CNC(=O)Cc2csc3ccccc23)c1OC,.,.,-,.,.,.
C[C@@H]1[C@H](c2ccccc2)OCCS(=O)(=O)N1Cc1ccccc1Br,.,.,-,?,?,?
COc1cccc(NC(=O)Nc2nc(SC)ns2)c1,?,?,-,-,?,?
CC(C)Nc1nc(Cl)nc(N(C#N)CN2C(=O)c3ccccc3C2=O)n1,18µM,?,-,?,-,-
CCOC(=O)c1cnc(-n2nc(C)cc2C)nc1NCc1ccc2c(c1)OCO2,?,-,-,?,-,?
CC1CCN(S(=O)(=O)c2nnc(NC(=O)c3cccc(Br)c3)s2)CC1,.,.,-,?,4.47µM,-
Cc1cc(C(=O)CSc2nc(N)cc(=O)[nH]2)c(C)n1CCc1ccc(F)cc1,25.9µM,-,-,?,-,-
CCc1c(C)nc2ncnn2c1NCCc1ccc(OC)c(OC)c1,-,-,-,23µM,?,9.2µM
COc1ccc(C(C(=O)NC2CCCCC2)N(C(=O)CCl)c2cccc(Cl)c2)cc1 (centres undefined),1.6µM,9.2µM,11µM,18µM,?,16µM
CC(=O)Oc1ccc(N(c2ccccc2)S(=O)(=O)c2ccc(C)cc2)cc1,-,-,-,?,-,15µM
Cc1ccccc1Nc1nnc(-c2ccc(C)c(S(=O)(=O)N3CCCCC3)c2)c2ccccc12,.,.,-,-,-,-
COc1ccc(OC)c(/C=C(\C)C(=O)c2c(C)cc(C)[nH]c2=O)c1,-,-,-,-,-,-
COc1ccc(S(=O)(=O)NCCc2csc3nc(-c4cccc(C)c4)nn23)cc1F,.,.,-,.,-,.
O=C(Cn1cc(SCc2ccc(F)cc2)c2ccccc21)N1CCCCC1,.,.,-,.,?,.
CC(=O)OCCCNc1cc(SCc2ccco2)c2nonc2c1[N+](=O)[O-],-,-,-,-,?,-
COC(=O)c1ccsc1NC(=O)CN1CCN(Cc2ccc3c(c2)OCO3)CC1,-,-,-,-,-,16µM
Cc1cc(S(=O)(=O)N2CCC(NC(=O)C34CC5CC(CC(C5)C3)C4)CC2)ccc1-n1cnnn1,-,-,-,-,-,9.2µM
c1ccc(N2CCN(c3ncnc4c3oc3ccccc34)CC2)cc1,-,-,-,-,-,16.4µM
